Hits are enriched below; roughly 9.4% of the tested compounds scored in any of these assays.
Rab9 prom act: qHTS Assay for Rab9 Promoter Activators | Huh7 Rab9 promoter-luciferase reporter, luminescence, 24 h | Potency, µM (doses to about 9.22 µM), without a hit: at the top dose activation, negative = inhibition, hits mostly activators | 2.8% of 320,000 active | AID 485297, 2010; also: % of control where 0% means no effect; nearly all actives have a fitted effect of over 60% in size
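Measured in stably transfected Huh7 cells bearing a Rab9 promoter–luciferase construct: 24 h compound treatment at 37 °C, followed by luminescence detection.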
ELG1 repair inh: qHTS screen for small molecules that inhibit ELG1-dependent DNA repair in human embryonic kidney (HEK293T) cells expressing luciferase-tagged ELG1 | HEK293T ELG1-luciferase reporter, luminescence, 16 h; DNA damage induced by 5-fluorouridine | Potency, µM (titrated, usually from 46.1 µM), without a hit: top-dose activity change, negative = inhibition, usual class: inhibitors | 2.3% of 330,000 active | AID 504467, 2011; also: % is scaled to controls: 0 for no effect and ±100 for the full control effect; nearly all actives have a fitted effect of over 55% in size
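Quantitative HTS, concentration-response format. 2,000 cells/well co-treated with 5-fluorouridine and compound, 16 hr in 5% CO2 at 37 °C; ONE-Glo luminescence read after 30 min.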
ELG1 genotox: qHTS screen for small molecules that induce genotoxicity in human embryonic kidney (HEK293T) cells expressing luciferase-tagged ELG1; HEK293T ELG1-luciferase reporter, luminescence, 16 h; 1.3% of 330,000 active; Potency, µM (highest dose often 46 µM), for the others: at the top dose activity change, positive = activation, actives largely listed as activators; also: % of control where 0% means no effect; nearly all actives have a fitted effect of over 60% in size
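ELG1-luciferase HEK293T cells, 2,000/well; compound pinned in; 16 hr, 37 °C, 5% CO2; ONE-Glo, 30 min RT; luminescence on CCD imager.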
FLuc counter: qHTS profiling assay for firefly luciferase inhibitor/activator using purifed enzyme and Km concentrations of substrates (counterscreen for miR-21 project). purified FLuc, Km substrates, luminescence inhibition. Potency, µM (series often up to 57.5 µM), without a hit: at the top dose activity change, negative = inhibition, hits mostly inhibitors. 6.9% of 360,000 active. AID 588342, 2011;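 also: plate controls were vehicle for no effect and reference inhibitor for full effect; nearly all actives have a fitted effect of over 55% in size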
Target sequence (P08659 whole entry, looked up): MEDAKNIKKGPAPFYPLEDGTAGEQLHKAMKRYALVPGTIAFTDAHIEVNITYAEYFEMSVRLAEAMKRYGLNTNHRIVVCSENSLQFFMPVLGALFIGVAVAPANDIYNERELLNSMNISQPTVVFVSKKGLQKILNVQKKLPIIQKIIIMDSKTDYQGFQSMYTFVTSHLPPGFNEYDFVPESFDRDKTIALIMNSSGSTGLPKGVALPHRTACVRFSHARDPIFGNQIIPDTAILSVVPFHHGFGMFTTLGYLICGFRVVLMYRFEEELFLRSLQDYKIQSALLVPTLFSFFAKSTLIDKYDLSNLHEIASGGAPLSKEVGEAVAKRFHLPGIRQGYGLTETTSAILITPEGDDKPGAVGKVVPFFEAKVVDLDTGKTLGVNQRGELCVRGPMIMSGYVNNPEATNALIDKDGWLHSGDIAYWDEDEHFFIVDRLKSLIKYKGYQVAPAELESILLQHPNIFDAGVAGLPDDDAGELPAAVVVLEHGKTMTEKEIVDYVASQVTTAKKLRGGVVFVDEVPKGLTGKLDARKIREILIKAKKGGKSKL
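Purified P. pyralis luciferase (10nM final) with 10uM D-luciferin and 10uM ATP (Km levels) in 50mM Tris acetate pH 7.5, 10mM Mg acetate, 0.01% Tween-20, 0.05% BSA; qHTS 6-point titration, ~60 µM downward; luminescence read.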
NPC1 promoter act: qHTS Assay for NPC1 Promoter Activators | Potency, µM (top dose mostly 9.22 µM), without a hit: top-dose activation, hits mostly activators | Huh7 NPC1 promoter luciferase reporter, 24 h | 2.4% of 320,000 active; also: % of control where 0% means no effect; nearly all actives have a fitted effect of over 60% in size
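Huh7 reporter cells (NPC1 promoter driving luciferase) are dosed with compound for 24 h at 37 °C, 5% CO2; luciferase detection reagent is then added and luminescence measured after 10 min at ambient temperature.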
SMN2 splice up: qHTS Assay for Enhancers of SMN2 Splice Variant Expression; HEK293 SMN2-luciferase splicing reporter, luminescence, 30-36 h; Potency, µM (doses to about 46.1 µM), for the others: at the top dose activity change, positive = activation, actives largely listed as activators; 2.8% of 210,000 active; AID 1458, 2008; also: % of control where 0% means no effect; nearly all actives have a fitted effect of over 55% in size
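HEK293 cells carry an SMN2 […]–luciferase reporter in which exon 7 inclusion puts luciferase in frame. Cells were plated 10-12 h before compound addition, then incubated 30-36 h at 37C. ONE-Glo luminescence was read; sodium butyrate at 4.5 mM final served as control.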
* marks the source's active call; other numbers are inactive results; ? = inconclusive; nt = no result given; [ ] = remark or other dose. Calls follow the shape of the dose curve; as a rule, active = well fitted curve in the direction sought with a large enough effect; inconclusive = small, poorly fitted or top-dose-only effect, or another doubt; inactive = no such curve, though single readings can be large; an effect the other way counts as inactive or inconclusive. Potency is read from the fitted curve at half-maximal effect.

SMILES | Rab9 prom act | ELG1 repair inh | ELG1 genotox | FLuc counter | NPC1 promoter act | SMN2 splice up
COc1cc2c(cc1NC(=O)C(C)OC(=O)C1CC(=O)N(Cc3ccco3)C1)oc1ccccc12 (stereo not drawn) | ? | ? | 21µM* | ? | ? | 24%
Cc1ccccc1NC(=O)CSc1nc(-c2ccccc2)cn1-c1ccccc1F | nt | nt | nt | 5% | nt | nt
N#Cc1nc(-c2cccs2)oc1NCCc1ccccc1 | 7% | ? | ? | 19µM* | 18% | -7%
O=C(Nc1ccc(F)c(F)c1)NC1CCCCC1 | ? | ? | 9% | 15µM* | ? | 4.5µM*
Cc1ccc2oc(-c3cc(NC(=O)c4ncn[nH]4)ccc3O)nc2c1 | 2% | -11% | 0% | 2.7µM* | -3% | nt
CCN(CC)c1nn2c(=O)c(C(=O)NCc3ccc(OC)cc3OC)cnc2s1 | nt | nt | nt | -5% | nt | nt
Cc1ccc(CC(=O)Nc2ccccc2N2CCOCC2)cc1C | -3% | 0% | -9% | -2% | -3% | 0%
CCOC(=O)c1sc(N)c(C(=O)Nc2ccccc2)c1C | 2.8µM* | ? | 17% | ? | 22% | nt
CCCCNc1c(CN)cnc2cc(Cl)ccc12 | nt | nt | nt | nt | nt | -16%[9.22 µM]
COc1ccc(-c2cc3ccccc3s2)cc1[C@H]1[C@H]2C=CC[C@@H](C)[C@@H]2C(=O)N1Cc1ccccc1 | 2.8µM* | ? | ? | 1.3µM* | 3.2µM* | nt
COc1ccc(-n2c(/C=C/c3cc(OC)c(OC)cc3OC)nc3cc4ccccc4cc3c2=O)cc1Cl | nt | nt | nt | -3% | nt | nt
COc1ccccc1Nc1ncc2c(n1)CCN(CC(C)C)C2 | nt | nt | nt | 21µM* | nt | nt
Cc1ccc(CCNC(=O)c2cc3cc(S(=O)(=O)N4CCCCC4)ccc3n2C)cc1 | nt | nt | nt | 3% | nt | nt
CC1(C)Nc2ccc(O)cc2-c2c1ssc2=S | 3% | 12µM* | -10% | -10% | -1% | -10%
Cc1ccccc1Cn1cc(S(=O)(=O)c2ccc(F)cc2)c(=O)c2cc3c(cc21)OCO3 | nt | nt | nt | -2% | nt | -2%
Cc1ccc(NC(=O)c2ccc(OCc3c(C)noc3C)cc2)cc1C | nt | 10µM* | -8% | nt | nt | nt
Cc1ccc(CSc2nncn3c2cc2sccc23)cc1 | nt | nt | nt | 0% | nt | nt
O=C(N/N=C/c1ccccc1OCc1ccccc1)c1cccnc1 | 0% | -1% | -2% | 11µM* | -1% | 14%
O=C(Nc1ccc2nc(SCC(=O)N3CCCc4ccccc43)sc2c1)c1cccc(F)c1 | nt | nt | nt | -15% | nt | nt
NC(=O)c1cc2ccncc2c2ccccc12 | -1% | 1.3µM* | -16% | -1% | 26% | nt
C/C(N)=C(/C#N)C(=O)CSc1nc2ccccc2c(=O)n1-c1ccc(C)c(Cl)c1 | -9% | 6.5µM* | -7% | 2% | -2% | -19%
Cc1ccc(CN2C(=NC(=O)CCC(=O)O)SC3CS(=O)(=O)CC32)cc1 (stereo not drawn) | -1% | 18% | 3% | 1% | -2% | nt
COc1cc(C(=O)NCC(c2ccco2)N2CCOCC2)cc(OC)c1OC (stereo not drawn) | 1% | -15% | -1% | -2% | -3% | nt
CC1(CC(=O)O)O[C@H]2CCCCC[C@H]2O1 (stereo partly drawn) (tested in a mixture with another compound) | nt | nt | nt | nt | nt | 6%[9.22 µM]
Cc1cccc(-n2cnc(C(=O)O)c2)n1 | 0% | 2% | 0% | 3% | -1% | 24%
COc1ccc(Nc2nnc(-c3ccc(O)cc3)c3ccccc23)cc1 | -4% | ? | ? | 24µM* | -10% | 17%
